# Assay results as given in PubChem BioAssay.
# The source made the active and inactive calls.
# Tests used:
# [1] = E. coli DRC41 culture turbidity changes, primary screen, E. coli filamentation inducer project, strain DRC41, OD650, 48 h (AID 1152);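 also: E. coli MC1000 strain DRC41 lacking acrAB efflux pump and sulA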; settings: E. coli DRC41 (acrAB sulA), higher = more signal, called active from +8 up or from −8 down
# [2] = small-molecule binders of probe aLefty1, primary screen, biochemical, small-molecule microarray, 635/667 nm fluorescence (AID 1153); settings: higher = more signal;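 also: score merges spot fluorescence with signal-to-noise ratio from the scanned slide images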
# [3] = PSAC antagonists in infected red cells, primary screen, cell-based, P. falciparum Indochina, OD700, 1 h (AID 1154); settings: P. falciparum Indochina infected RBC osmotic lysis, higher = more signal, called active from +8 up or from −8 down
# [4] = PSAC antagonists in infected red cells, primary screen, cell-based, P. falciparum Indochina, OD700, 2 h (AID 1155);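 also: lysis reports solute entry through the parasite surface anion channel PSAC; channel blockers reduce lysis of infected cells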; settings: P. falciparum Indochina infected erythrocytes, osmotic lysis OD700; higher = more signal, called active from +8 up or from −8 down
# [5] = osmotic lysis modulators in infected erythrocytes, primary screen, PSAC antagonist project, cell-based, P. falciparum Indochina, OD700, 3 h (AID 1156); settings: higher = more signal, called active from +8 up or from −8 down
# [6] = PSAC antagonists in infected red cells, primary screen, cell-based, P. falciparum Indochina, OD700, 18 h (AID 1157); settings: P. falciparum Indochina infected erythrocytes, osmotic lysis OD700, 18 h; higher = more signal, called active from +8 up or from −8 down
# [7] = modulators of S6 phosphorylation in cells, primary screen, cell-based, A549, cytoblot, luminescence, serum-stimulated (AID 1158); settings: A549 phospho-S6 cytoblot, 5 h, higher = more signal;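 also: serum-stimulated A549 lung adenocarcinoma cells; signal is phosphorylated S6 detected by cytoblot immunostaining with HRP secondary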
# [8] = molecular target: NADPH oxidase 2 (Homo sapiens) (UniProt P04839); experiment: NOX2-dependent H2O2 signal modulators, primary screen, NOX inhibitor project, cell-based, HEK293-NOX2, PMA-stimulated, Amplex Red fluorescence (AID 1159); settings: 45 min, higher = more signal, called active from +8 up or from −8 down; also: test concentration not given here
# [9] = molecular target: NADPH oxidase 4 (Homo sapiens) (UniProt Q9NPH5); experiment: NOX4-dependent H2O2 signal modulators, primary screen, NOX inhibitor project, cell-based, HEK293-NOX4, tetracycline-induced, Amplex Red fluorescence (AID 1160); settings: 45 min, higher = more signal, called active from +8 up or from −8 down
# [10] = molecular target: NADPH oxidase 5 (Homo sapiens) (UniProt Q96PH1); experiment: NOX5-dependent H2O2 signal modulators, primary screen, NOX inhibitor project, cell-based, HEK293-NOX5, Amplex Red fluorescence (AID 1161); settings: HEK293-NOX5, ionomycin, 45 min, higher = more signal
# NADPH oxidase 5 (Homo sapiens), sequence (Q96PH1 whole entry, looked up): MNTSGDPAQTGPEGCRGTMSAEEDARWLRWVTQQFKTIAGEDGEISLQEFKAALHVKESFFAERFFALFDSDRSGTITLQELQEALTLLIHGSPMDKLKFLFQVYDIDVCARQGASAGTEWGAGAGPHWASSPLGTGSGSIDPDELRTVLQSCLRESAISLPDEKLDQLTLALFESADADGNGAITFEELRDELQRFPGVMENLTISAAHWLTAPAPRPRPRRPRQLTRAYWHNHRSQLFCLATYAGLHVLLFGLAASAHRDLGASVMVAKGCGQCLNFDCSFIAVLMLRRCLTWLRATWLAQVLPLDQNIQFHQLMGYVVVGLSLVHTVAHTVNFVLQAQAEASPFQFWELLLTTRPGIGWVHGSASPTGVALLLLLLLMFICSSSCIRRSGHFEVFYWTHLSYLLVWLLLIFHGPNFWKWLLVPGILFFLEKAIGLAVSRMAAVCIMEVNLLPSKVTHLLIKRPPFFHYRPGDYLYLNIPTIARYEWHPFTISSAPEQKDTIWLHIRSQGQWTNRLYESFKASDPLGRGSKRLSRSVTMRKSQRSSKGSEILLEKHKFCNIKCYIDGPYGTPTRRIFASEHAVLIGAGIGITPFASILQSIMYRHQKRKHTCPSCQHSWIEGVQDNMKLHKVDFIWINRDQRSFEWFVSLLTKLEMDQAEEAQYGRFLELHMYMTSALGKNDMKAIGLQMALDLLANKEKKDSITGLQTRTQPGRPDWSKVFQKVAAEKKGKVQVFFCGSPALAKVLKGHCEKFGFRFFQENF
# NADPH oxidase 2 (Homo sapiens), sequence (P04839 whole entry, looked up): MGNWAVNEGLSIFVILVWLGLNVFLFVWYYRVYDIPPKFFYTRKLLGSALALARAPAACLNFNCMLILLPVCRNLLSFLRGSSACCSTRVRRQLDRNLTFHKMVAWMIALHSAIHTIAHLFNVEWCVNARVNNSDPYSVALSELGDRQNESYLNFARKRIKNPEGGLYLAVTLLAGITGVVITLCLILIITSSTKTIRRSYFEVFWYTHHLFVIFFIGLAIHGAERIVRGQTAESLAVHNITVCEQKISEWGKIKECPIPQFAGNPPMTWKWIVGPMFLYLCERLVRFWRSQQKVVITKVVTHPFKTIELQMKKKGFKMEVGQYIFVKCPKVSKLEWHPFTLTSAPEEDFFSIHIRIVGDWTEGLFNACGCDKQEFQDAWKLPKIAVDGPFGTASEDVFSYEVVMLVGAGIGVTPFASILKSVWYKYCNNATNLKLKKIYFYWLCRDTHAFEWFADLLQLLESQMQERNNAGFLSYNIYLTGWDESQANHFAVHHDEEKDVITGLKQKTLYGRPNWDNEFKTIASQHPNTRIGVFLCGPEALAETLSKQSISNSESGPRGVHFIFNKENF
# NADPH oxidase 4 (Homo sapiens), sequence (Q9NPH5 whole entry, looked up): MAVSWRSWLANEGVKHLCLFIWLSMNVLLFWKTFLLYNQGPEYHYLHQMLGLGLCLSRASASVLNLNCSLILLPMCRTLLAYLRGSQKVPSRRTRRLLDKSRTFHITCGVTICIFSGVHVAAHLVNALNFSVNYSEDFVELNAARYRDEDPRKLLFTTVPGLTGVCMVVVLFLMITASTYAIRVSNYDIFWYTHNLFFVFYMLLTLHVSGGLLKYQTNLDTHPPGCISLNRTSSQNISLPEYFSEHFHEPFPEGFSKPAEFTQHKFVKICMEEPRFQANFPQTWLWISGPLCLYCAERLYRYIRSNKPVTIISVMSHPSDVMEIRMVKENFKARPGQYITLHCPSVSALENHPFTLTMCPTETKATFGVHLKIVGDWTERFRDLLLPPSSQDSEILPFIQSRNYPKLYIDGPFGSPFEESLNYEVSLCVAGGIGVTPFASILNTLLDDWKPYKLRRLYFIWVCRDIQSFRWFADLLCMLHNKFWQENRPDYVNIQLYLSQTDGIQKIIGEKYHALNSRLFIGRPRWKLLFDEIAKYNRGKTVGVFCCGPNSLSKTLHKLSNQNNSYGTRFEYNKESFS
SMILES,z-score [1],composite z-score [2],z-score [3],z-score [4],z-score [5],z-score [6],z-score [7],z-score [8],z-score [9],z-score [10]
CN(C)C(=O)[C@@]1(CCS(=O)(=O)c2ccccc2)N=C(c2ccc(OCCCO)cc2)O[C@H]1c1ccccc1CN=[N+]=[N-],1.1 (inactive),0.375,24 (active),4.2 (inactive),0.344 (inactive),-0.48 (inactive),1.12,-1.49 (inactive),0.083 (inactive),-0.558
Cc1ccc(S[C@]2(C(=O)NCc3ccccc3)CC(=O)N(C3Cc4ccccc4C3)[C@@H]2c2ccc(CO)cc2I)cc1,3.36 (inactive),0.0049,3.94 (inactive),-0.533 (inactive),-0.406 (inactive),-0.63 (inactive),1.58,0.542 (inactive),-0.966 (inactive),1.42
CC(C)(C)OC(=O)CC[C@@]1(C(=O)N2CCCCC2)N=C(c2ccc(OCCCO)cc2)O[C@@H]1c1ccccc1N=[N+]=[N-],1.71 (inactive),0.432,30.3 (active),29.3 (active),2.26 (inactive),8.44 (active),-0.0394,-2.98 (inactive),1.03 (inactive),-1.47
CCCN1C(=O)[C@@]2(Cc3ccccc3)N=C(c3ccc(OCCCO)cc3)O[C@H]2c2ccccc21,0.299 (inactive),0.572,32.7 (active),33.7 (active),3.01 (inactive),5.2 (inactive),-0.149,-2.69 (inactive),-0.584 (inactive),-1.79
NC(=O)NCC#Cc1ccc2c(c1)[C@]1(C(=O)N2)[C@H](c2ccc(O)cc2)N2[C@H](c3ccccc3)[C@H](c3ccccc3)OC(=O)[C@H]2[C@@H]1C(=O)NC[C@H](O)c1ccccc1,0.578 (inactive),-0.316,-0.0501 (inactive),0.647 (inactive),0.223 (inactive),0.363 (inactive),-0.328,0.251 (inactive),-0.258 (inactive),-0.0927
CN(C)CCCCNC(=O)[C@H]1C[C@H]2C(=O)N[C@@H](CCCC[N+](C)(C)C)C(=O)N2[C@H]1c1cccc(OCCO)c1,0.125 (inactive),0.145,3.16 (inactive),0.77 (inactive),0.675 (inactive),0.178 (inactive),-0.294,2.19 (inactive),1.58 (inactive),1.26
COc1ccc([Si](C)(C)[C@@H]2[C@@H](CC(=O)N(CCO)Cc3ccccc3)O[C@]3(C(=O)N(Cc4ccc(N5CCOC5=O)cc4)c4ccccc43)[C@H]2C)cc1,-1.02 (inactive),-0.0891,8.87 (active),1.62 (inactive),-0.248 (inactive),0.821 (inactive),-0.16,0.566 (inactive),1.18 (inactive),3.4
[N-]=[N+]=NCc1ccccc1C[C@@]1(C(=O)NCCN2CCOCC2)N=C(c2ccc(OCCCO)cc2)O[C@@H]1c1ccccc1CN=[N+]=[N-],0.648 (inactive),0.565,26.4 (active),13.7 (active),1.2 (inactive),2.26 (inactive),-0.213,0.528 (inactive),0.116 (inactive),2.24
COC(=O)[C@H]1N=C(c2ccc(OCCCO)cc2)O[C@H]1c1ccccc1CN=[N+]=[N-],0.495 (inactive),0.938,24 (active),7.57 (inactive),1.35 (inactive),1.11 (inactive),-0.221,-0.102 (inactive),1.43 (inactive),0.352
COCCOC(=O)N1C(=O)[C@@]2(c3cc(C#CCNC(N)=O)ccc31)[C@H](C(=O)N1CCCCCCC1)[C@H]1C(=O)O[C@H](c3ccccc3)[C@H](c3ccccc3)N1[C@@H]2c1ccc(OCCO)cc1,0.0904 (inactive),0.174,4.45 (inactive),1.89 (inactive),1.99 (inactive),1.25 (inactive),0.437,1.53 (inactive),1.25 (inactive),0.0911
CC(C)=CCCC(C)=CC(O)C1C=CC2C(=O)N(c3ccccc3)C(=O)C2N1Nc1ccc([N+](=O)[O-])cc1 (stereo not given),-1.41 (inactive),-0.131,8.34 (active),2.3 (inactive),1.04 (inactive),1.44 (inactive),-0.563,-0.381 (inactive),-3.41 (inactive),-0.516
COCCOC(=O)N1C(=O)[C@@]2(c3cc(C#CCC(C(=O)OC)C(=O)OC)ccc31)[C@H](c1ccc(OCCO)cc1)N1[C@H](c3ccccc3)[C@H](c3ccccc3)OC(=O)[C@H]1[C@@H]2C(N)=O,-0.361 (inactive),-0.147,5.25 (inactive),1.58 (inactive),0.478 (inactive),0.59 (inactive),0.702,2.17 (inactive),0.988 (inactive),0.717
CCC[C@@H]1C[C@@]1(CCC)[C@@H](NC(=O)c1ccco1)c1ccc(Cl)cc1,-1.37 (inactive),-0.0035,1.85 (inactive),0.238 (inactive),0.425 (inactive),0.469 (inactive),-0.0915,-1.46 (inactive),-3.83 (inactive),-0.796
